The record followed here is PubChem BioAssay (EPA / NIEHS).

Experiment [1] is described as follows: ATG_GRE_CIS: Attagene CIS-FACTORIAL HepG2 Assay for human Glucocorticoid Response Elements (GRE) (AID 2282947; active means hit-call score of the fitted dose curve at least 0.9, where 1 is the maximum; inactive means score below 0.9). As to conditions: HepG2 GRE cis-reporter, Attagene multiplex mRNA; actives raise or lower the signal. The method in brief:
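HepG2, transient cis-reporter transfection, 24 h. Reporter mRNA: RT-PCR then CE, fluorescence. Fit both directions vs DMSO.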

A short description of experiment [2]: ATG_PBREM_CIS: Attagene CIS-FACTORIAL HepG2 Assay for human Phenobarbital-responsive Enhancer Module (PBREM) (AID 2282955; active means hit-call score of the fitted dose curve at least 0.9, where 1 is the maximum; inactive means score below 0.9). The conditions noted are these: HepG2 PBREM cis-reporter, Attagene multiplexed transcription; actives raise or lower the signal. The method in brief:
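Multiplexed cis-reporter readout in human hepatoma HepG2 cells; PBREM-regulated transcript quantified after 24 h exposure by fluorescent RT-PCR fragment analysis. Signal changes up or down fitted relative to DMSO.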

Experiment [3] in a line: ATG_RORE_CIS: Attagene CIS-FACTORIAL HepG2 Assay for human RAR-related Orphan Receptor Element (RORE) (AID 2282959; active means hit-call score of the fitted dose curve at least 0.9, where 1 is the maximum; inactive means score below 0.9). The conditions noted are these: HepG2 Attagene cis-factorial RORE reporter, mRNA; actives raise or lower the signal. Put shortly: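 Transfect HepG2 with MRTUs; treat 24 h; extract RNA; RT with oligo(dT); PCR with reporter-specific primers; 6-FAM primer extension; HpaI digest 2 h at 37 C; capillary electrophoresis. Fit vs DMSO, bidirectional.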

Experiment [4] deals with Transcription factor Sp1 (Homo sapiens) (UniProt P08047). The experiment is described as follows: ATG_Sp1_CIS: Attagene CIS-FACTORIAL HepG2 Assay for human Specificity Protein 1 (Sp1) (AID 2282961; active means hit-call score of the fitted dose curve at least 0.9, where 1 is the maximum; inactive means score below 0.9). The conditions noted are these: HepG2 Sp1 cis-reporter transcription, actives raise or lower the signal. Put shortly: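 Chemicals are dosed onto HepG2 cells transfected with multiple cis-promoter reporter constructs, and after 24 h reporter RNA is reverse-transcribed, PCR-amplified and resolved by capillary electrophoresis for fluorescence quantitation; activity is scored up or down against DMSO.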

Experiment [5] addresses Signal transducer and activator of transcription 3 (Homo sapiens) (UniProt P40763). The experiment in a line: ATG_STAT3_CIS: Attagene CIS-FACTORIAL HepG2 Assay for human Signal Transducer and Activator of Transcription 3 (STAT3) (AID 2282963; active means hit-call score of the fitted dose curve at least 0.9, where 1 is the maximum; inactive means score below 0.9). As to conditions: HepG2, Attagene cis-factorial STAT3 reporter transcription; actives raise or lower the signal. Put shortly: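 Uses human liver HepG2 transiently carrying cis-regulated reporter transcription units. Following 24 h dosing, reporter mRNA induction was detected by RT-PCR and capillary electrophoresis, analysed bidirectionally versus DMSO.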

The target of experiment [6] is Hepatocyte nuclear factor 4-alpha (Homo sapiens) (UniProt P41235). The experiment is described as follows: ATG_HNF4a_TRANS: Attagene TRANS-FACTORIAL HepG2 Assay for human Hepatocyte Nuclear Factor 4 alpha (HNF4a) (AID 2282982). The conditions noted are these: HepG2 HNF4a transactivation reporter, mRNA readout. The method in brief:
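Using HepG2 liver cells transfected with GAL4-UAS reporter units, chemical-induced mRNA increases were assessed after 24 hours. Fluorescent RT-PCR fragments were separated by capillary electrophoresis and compared with DMSO negative controls.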

The nature of experiment [7]: ATG_M_06_TRANS: Attagene TRANS-FACTORIAL HepG2 Assay for M06 Transcription Factor (Internal Marker) (AID 2282983).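 Further: reporter transcript level by RT-PCR then capillary electrophoresis fluorescence.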 As to conditions: HepG2 Attagene TRANS M06 internal marker reporter. Put shortly:
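Read-out: fluorescent reporter cDNA fragments resolved by capillary electrophoresis after RT-PCR and HpaI cut. Source cells were HepG2 carrying transfected multi-reporter GAL4 constructs, dosed 24 h. Increase over DMSO control analysed.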

Experiment [8] concerns the target Transcriptional activator Myb (Homo sapiens) (UniProt P10242). The experiment is described as follows: ATG_Myb_CIS: Attagene CIS-FACTORIAL HepG2 Assay for human Myeloblastosis (Myb) Proto-Oncogene Transcription Factor (AID 2282986; active means hit-call score of the fitted dose curve at least 0.9, where 1 is the maximum; inactive means score below 0.9). The conditions noted are these: HepG2 Attagene CIS-FACTORIAL Myb reporter transcription; actives raise or lower the signal. The method in brief:
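Using HepG2 liver cells bearing transiently transfected cis-promoter reporter constructs, the assay measures induction or loss of reporter mRNA after 24 hours of dosing. Detection used fluorescently labeled RT-PCR products separated by capillary electrophoresis.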

A short description of experiment [9]: ATG_NFI_CIS: Attagene CIS-FACTORIAL HepG2 Assay for human Nuclear Factor I (NFI) (AID 2282989; active means hit-call score of the fitted dose curve at least 0.9, where 1 is the maximum; inactive means score below 0.9). As to conditions: HepG2 cis-regulatory reporter, NFI response element transcription; actives raise or lower the signal. Put shortly:
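HepG2, transient MRTU, 24 h exposure; RNA→cDNA→PCR→FAM label→HpaI→CE fluorescence. Bidirectional fit, DMSO = baseline.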

Experiment [10] concerns the target human Retinoid X Receptor beta (RXRb), RXRB (gene 6257) (UniProt P28702). The experiment is described as follows: ATG_RXRb_TRANS: Attagene TRANS-FACTORIAL HepG2 Assay for human Retinoid X Receptor beta (RXRb) (AID 2283013). Put shortly:
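Read-out: reporter mRNA induction via RT-PCR plus capillary electrophoresis fluorescence, analysed as signal increase relative to DMSO. Cells were human HepG2, transiently transfected with GAL4-UAS reporter constructs and chimeric receptor-Gal4 fusions, dosed for 24 h.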

Experiment [11] can be described thus: ATG_M_32_TRANS: Attagene TRANS-FACTORIAL HepG2 Assay for M32 Transcription Factor (Internal Marker) (AID 2282984).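 Further: transcript level of a background control reporter unit measured by RT-PCR and capillary electrophoresis.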 The conditions noted are these: HepG2 Attagene TRANS M32 internal marker reporter. Put shortly: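 Fluorescence-detected mRNA induction, HepG2 liver cells, 24 h after dosing. Multiple GAL4-UAS reporter units introduced by transient transfection; background-control endpoint analysed for gain of signal against DMSO.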

Experiment [12] addresses Peroxisome proliferator-activated receptor gamma (Homo sapiens) (UniProt P37231). The experiment in a line: ATG_PPARg_TRANS: Attagene TRANS-FACTORIAL HepG2 Assay for human Peroxisome Proliferator-activated Receptor-gamma (PPARg) (AID 2283007). The method in brief: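 Chimeric NR-Gal4 transactivation is measured in transiently transfected HepG2 cells by reporter mRNA induction at 24 h. Detection uses RT-PCR with fluorescent labelling and capillary electrophoresis; DMSO defines baseline.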

The nature of experiment [13]: TOX21_p53_BLA_p2_viability: Viability Assessment in the Tox21 HCT-116 p53 Agonism Beta-lactamase Assay, Phase 2 (AID 2283591).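 Further: actives lower the ATP signal meaning cytotoxicity.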 The method in brief: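 HCT-116 p53-bla cells (4000/well) rested 5 h at 37C, then received compounds in DMSO (217-fold dilution) for 16 h at 37C, 5% CO2. After the CCF4 read, CellTiter-Glo was added; ATP luminescence was read after 30 min at room temperature.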

For experiment [14], the target named is Cellular tumor antigen p53 (Homo sapiens) (UniProt P04637). The experiment in a line: TOX21_p53_BLA_p2_ratio: Tox21 HCT-116 p53 Agonism Beta-lactamase Assay, Ratio, Phase 2 (AID 2283592). Put shortly:
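Readout: blue/green (460/530 nm) FRET emission ratio after 2 h CCF4-AM loading at room temperature, excitation 405 nm. HCT116 p53 bla cells, 16 h compound exposure at 37C, 5% CO2; agonist direction fitted against DMSO baseline.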

For experiment [15] the target is unchanged. The experiment in a line: TOX21_p53_BLA_p3_ratio: Tox21 HCT-116 p53 Agonism Beta-lactamase Assay, Ratio, Phase 3 (AID 2283596). The method in brief: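 Cells were seeded at 4000/well, rested 5 h at 37C, then dosed with DMSO compound solutions (217-fold dilution) for 16 h. CCF4-AM substrate was loaded for 2 h at room temperature, and the 460/530 nm emission ratio was fitted for gain of signal versus DMSO.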

Experiment [16] in a line: TOX21_p53_BLA_p4_viability: Viability Assessment in the Tox21 HCT-116 p53 Agonism Beta-lactamase Assay, Phase 4 (AID 2283597).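 Further: hits lower the luminescence signal meaning cytotoxicity.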 Put shortly: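 ATP content by CellTiter-Glo luminescence, 30 min RT, read after the beta-lactamase ratio step. Cells: HCT116, 4000/well, compound added after 5 h, exposure 16 h at 37C. Signal loss = reduced viability.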
Experiment [17] deals with Cellular tumor antigen p53 (Homo sapiens) (UniProt P04637). The experiment in a line: TOX21_p53_BLA_p5_ratio: Tox21 HCT-116 p53 Agonism Beta-lactamase Assay, Ratio, Phase 5 (AID 2283599). The method in brief: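 HCT-116 cells carrying a p53-inducible beta-lactamase reporter were seeded at 4000 cells/well and dosed after 5 h with compound in DMSO (217-fold dilution). After 16 h at 37C, CCF4-AM substrate was added for 2 h, and the 460/530 nm emission ratio was scored as gain-of-signal versus DMSO.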

Experiment [18] in a line: TOX21_p53_BLA_p5_viability: Viability Assessment in the Tox21 HCT-116 p53 Agonism Beta-lactamase Assay, Phase 5 (AID 2283600). The method in brief: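 ATP luminescence (CellTiter-Glo, 30 min, RT) served as the viability read-out, with loss of signal indicating cytotoxicity. Compounds in DMSO were pinned at a 217-fold dilution onto 4000 cells/well and incubated 16 h, 37C.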

Experiment [19] has as its target Cellular tumor antigen p53 (Homo sapiens) (UniProt P04637). The experiment is described as follows: TOX21_p53_BLA_p4_ratio: Tox21 HCT-116 p53 Agonism Beta-lactamase Assay, Ratio, Phase 4 (AID 2283601). Put shortly: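 HCT116 cells carrying an inducible beta-lactamase reporter were plated at 4000 cells/well, rested 5 h, then exposed to compounds in DMSO (217-fold dilution) for 16 h at 37C. CCF4-AM substrate was loaded 2 h at room temperature; 460/530 nm emission ratio scored gain-of-signal versus DMSO.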

A short description of experiment [20]: ACEA_ER_AUC_viability: ACEA Biosciences xCELLigence Real-Time Cell Analysis on Estrogen Receptor Agonism for Viability (AID 2283782).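 Further: hit means loss of impedance signal meaning reduced cell growth or viability.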 Put shortly: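 Continuous-exposure impedance cell analysis uses T-47D cells in charcoal-stripped serum, eight 1:4 dilutions topping at 100 uM final, biological duplicate. Area under the growth curve at 80 h is fitted against DMSO baseline.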

Results filed as inconclusive are left out. Calls of active or inactive are those of the source. How the source made its calls, unless noted: active means hit-call score of the fitted dose curve at least 0.9, where 1 is the maximum; inconclusive means response in the unintended direction; inactive means score below 0.9.

Chain of Transcriptional activator Myb (Homo sapiens) (P10242 whole entry, looked up): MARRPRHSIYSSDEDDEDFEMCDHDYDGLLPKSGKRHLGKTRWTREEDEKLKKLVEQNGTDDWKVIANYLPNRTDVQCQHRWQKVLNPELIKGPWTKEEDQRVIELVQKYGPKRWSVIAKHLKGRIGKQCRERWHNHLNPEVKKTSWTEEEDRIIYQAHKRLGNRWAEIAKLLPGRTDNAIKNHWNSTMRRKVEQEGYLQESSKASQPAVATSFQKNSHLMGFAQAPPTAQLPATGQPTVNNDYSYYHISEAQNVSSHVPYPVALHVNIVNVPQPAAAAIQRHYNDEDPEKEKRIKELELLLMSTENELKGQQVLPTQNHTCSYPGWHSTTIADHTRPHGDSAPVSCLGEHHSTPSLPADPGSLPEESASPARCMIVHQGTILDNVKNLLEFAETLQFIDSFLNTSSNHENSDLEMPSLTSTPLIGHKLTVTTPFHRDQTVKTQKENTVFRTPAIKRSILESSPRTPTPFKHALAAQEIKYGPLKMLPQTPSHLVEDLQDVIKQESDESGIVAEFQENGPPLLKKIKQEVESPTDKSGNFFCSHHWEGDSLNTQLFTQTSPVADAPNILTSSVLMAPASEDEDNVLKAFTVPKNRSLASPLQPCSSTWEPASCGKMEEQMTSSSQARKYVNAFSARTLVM
Chain of Cellular tumor antigen p53 (Homo sapiens) (P04637 whole entry, looked up): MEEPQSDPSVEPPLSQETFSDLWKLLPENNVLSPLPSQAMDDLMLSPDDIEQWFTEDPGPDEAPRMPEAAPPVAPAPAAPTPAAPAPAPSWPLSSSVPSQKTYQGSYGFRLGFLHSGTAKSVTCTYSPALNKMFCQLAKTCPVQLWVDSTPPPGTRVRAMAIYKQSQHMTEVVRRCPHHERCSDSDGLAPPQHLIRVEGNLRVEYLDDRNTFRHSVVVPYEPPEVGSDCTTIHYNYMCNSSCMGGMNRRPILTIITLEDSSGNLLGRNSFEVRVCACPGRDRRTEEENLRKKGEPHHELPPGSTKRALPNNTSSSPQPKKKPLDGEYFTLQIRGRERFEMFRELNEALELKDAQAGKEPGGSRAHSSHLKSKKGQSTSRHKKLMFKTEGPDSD
Chain of Transcription factor Sp1 (Homo sapiens) (P08047 whole entry, looked up): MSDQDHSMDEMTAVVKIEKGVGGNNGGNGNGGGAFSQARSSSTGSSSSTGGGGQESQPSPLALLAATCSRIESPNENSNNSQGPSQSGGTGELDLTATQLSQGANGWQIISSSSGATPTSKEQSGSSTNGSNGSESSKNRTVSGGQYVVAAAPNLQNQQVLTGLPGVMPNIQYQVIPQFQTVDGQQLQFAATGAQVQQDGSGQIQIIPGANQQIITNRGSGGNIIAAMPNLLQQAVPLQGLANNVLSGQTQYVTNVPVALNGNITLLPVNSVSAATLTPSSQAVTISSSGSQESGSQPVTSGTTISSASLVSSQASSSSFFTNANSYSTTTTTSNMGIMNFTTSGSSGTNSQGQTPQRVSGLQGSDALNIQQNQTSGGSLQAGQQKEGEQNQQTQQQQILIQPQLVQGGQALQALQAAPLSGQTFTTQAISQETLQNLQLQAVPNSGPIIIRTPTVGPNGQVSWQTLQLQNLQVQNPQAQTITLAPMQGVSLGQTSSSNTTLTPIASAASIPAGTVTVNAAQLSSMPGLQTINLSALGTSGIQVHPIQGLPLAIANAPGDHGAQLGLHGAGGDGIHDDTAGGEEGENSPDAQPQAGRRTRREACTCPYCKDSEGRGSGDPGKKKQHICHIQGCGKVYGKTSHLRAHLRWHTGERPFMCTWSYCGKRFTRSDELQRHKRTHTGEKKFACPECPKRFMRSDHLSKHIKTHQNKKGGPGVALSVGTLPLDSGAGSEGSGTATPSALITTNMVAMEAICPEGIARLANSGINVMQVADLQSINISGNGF
Chain of human Retinoid X Receptor beta (RXRb), RXRB (gene 6257) (P28702 whole entry, looked up, the tested form may be a part): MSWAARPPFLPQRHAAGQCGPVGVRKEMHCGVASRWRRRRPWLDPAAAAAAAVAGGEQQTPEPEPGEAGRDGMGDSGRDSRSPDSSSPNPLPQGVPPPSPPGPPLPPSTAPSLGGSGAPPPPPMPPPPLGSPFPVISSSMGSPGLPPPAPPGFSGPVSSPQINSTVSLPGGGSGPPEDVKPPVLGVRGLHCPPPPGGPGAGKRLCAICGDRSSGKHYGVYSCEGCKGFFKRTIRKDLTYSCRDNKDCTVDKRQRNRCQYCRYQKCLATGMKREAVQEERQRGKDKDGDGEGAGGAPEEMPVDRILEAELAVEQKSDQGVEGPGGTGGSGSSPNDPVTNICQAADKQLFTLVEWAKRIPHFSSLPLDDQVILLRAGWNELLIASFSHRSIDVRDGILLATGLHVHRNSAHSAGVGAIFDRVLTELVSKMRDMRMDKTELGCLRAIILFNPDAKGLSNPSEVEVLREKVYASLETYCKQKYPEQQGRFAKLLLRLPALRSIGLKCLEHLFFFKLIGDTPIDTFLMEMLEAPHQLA
Chain of Signal transducer and activator of transcription 3 (Homo sapiens) (P40763 whole entry, looked up): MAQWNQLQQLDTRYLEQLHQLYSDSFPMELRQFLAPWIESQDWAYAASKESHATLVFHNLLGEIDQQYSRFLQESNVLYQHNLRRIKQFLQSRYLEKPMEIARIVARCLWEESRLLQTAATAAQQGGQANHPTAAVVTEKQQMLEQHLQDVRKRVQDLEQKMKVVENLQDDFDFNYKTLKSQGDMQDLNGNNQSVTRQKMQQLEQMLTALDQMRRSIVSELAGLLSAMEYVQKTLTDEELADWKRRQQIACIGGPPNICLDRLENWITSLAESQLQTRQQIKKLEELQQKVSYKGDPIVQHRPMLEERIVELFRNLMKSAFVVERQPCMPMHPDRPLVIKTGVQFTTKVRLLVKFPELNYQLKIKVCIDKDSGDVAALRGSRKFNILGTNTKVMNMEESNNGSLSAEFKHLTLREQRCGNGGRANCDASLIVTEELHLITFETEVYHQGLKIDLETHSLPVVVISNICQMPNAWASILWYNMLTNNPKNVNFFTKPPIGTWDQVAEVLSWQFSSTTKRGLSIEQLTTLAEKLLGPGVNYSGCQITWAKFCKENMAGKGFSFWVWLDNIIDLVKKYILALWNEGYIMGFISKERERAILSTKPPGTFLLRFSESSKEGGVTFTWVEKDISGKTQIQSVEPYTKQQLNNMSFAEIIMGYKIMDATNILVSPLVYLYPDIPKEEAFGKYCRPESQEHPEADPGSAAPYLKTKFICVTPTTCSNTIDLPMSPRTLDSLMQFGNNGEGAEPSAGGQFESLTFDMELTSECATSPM
Chain of Peroxisome proliferator-activated receptor gamma (Homo sapiens) (P37231 whole entry, looked up, the tested form may be a part): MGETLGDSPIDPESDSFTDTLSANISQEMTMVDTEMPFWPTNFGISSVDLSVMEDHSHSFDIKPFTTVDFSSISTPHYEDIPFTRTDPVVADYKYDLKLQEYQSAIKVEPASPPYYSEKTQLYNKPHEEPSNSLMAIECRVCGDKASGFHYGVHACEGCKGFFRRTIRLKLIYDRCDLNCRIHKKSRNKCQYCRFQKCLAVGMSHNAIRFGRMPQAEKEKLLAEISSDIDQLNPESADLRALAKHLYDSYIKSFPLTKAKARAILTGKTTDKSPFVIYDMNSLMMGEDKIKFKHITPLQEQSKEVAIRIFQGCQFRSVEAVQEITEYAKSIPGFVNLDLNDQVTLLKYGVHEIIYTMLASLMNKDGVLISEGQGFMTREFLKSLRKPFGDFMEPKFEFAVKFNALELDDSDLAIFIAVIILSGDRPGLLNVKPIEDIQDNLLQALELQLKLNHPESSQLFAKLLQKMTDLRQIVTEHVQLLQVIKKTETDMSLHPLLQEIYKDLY
Chain of Hepatocyte nuclear factor 4-alpha (Homo sapiens) (P41235 whole entry, looked up, the tested form may be a part): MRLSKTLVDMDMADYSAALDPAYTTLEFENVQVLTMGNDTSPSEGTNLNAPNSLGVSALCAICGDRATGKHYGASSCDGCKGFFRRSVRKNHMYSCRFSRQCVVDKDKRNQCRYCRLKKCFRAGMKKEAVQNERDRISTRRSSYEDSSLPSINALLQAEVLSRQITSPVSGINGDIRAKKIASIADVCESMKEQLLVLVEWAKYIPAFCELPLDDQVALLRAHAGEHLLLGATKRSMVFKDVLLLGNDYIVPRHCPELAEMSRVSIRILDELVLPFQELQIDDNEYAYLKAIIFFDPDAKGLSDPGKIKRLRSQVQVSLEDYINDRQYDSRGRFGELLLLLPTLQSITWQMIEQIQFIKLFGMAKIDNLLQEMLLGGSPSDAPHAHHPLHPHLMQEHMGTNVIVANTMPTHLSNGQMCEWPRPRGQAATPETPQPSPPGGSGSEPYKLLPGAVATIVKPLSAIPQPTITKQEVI

On to `CNC(=O)Oc1cc(C)c(SC)c(C)c1`, for which the molecule was called inactive in experiment [1], in [2], in experiment [3], in [4], in [5] and in [6]. The molecule was classed as inactive in [7], in experiment [8] and in [9]. The AC50 in [10] was 30.2 µM (active).

`C=CC(=O)OCC(CC)CCCC` (stereo not drawn): the result in experiment [1], in [2], in experiment [4], in experiment [5], in experiment [11] and in [8] was inactive. For the same molecule, the result in experiment [9], in experiment [12], in experiment [10], in [13], in experiment [14] and in [15] was inactive. In addition, the molecule was called inactive in experiment [16], in [17], in experiment [18], in experiment [19] and in experiment [20].

In the case of `O=C(O)COc1ccccc1`, the outcome in [1], in experiment [2], in [4], in [5], in [7] and in experiment [11] was inactive. The molecule was classed as inactive in experiment [9], in experiment [12], in experiment [13], in experiment [14], in experiment [15] and in [16]. Further, the outcome in [17], in [18], in [19] and in experiment [20] was inactive.

Turning to `O=C(NC(=O)c1c(F)cccc1F)Nc1ccc(Oc2ccc(C(F)(F)F)cc2Cl)cc1F`, the result in experiment [2], in [4], in experiment [5], in [6], in experiment [8] and in experiment [9] was inactive. For the same molecule, the outcome in [10], in [13], in experiment [14], in [15], in [16] and in experiment [17] was inactive. In addition, the molecule was called inactive in [18] and in experiment [19]. Also, the AC50 in experiment [12] is 3.59 µM (active).

For the molecule `C[N+](=O)[O-]`, the outcome in [1], in experiment [3], in experiment [4], in [6], in experiment [7] and in experiment [11] was inactive. Also, the call in experiment [8], in experiment [9], in experiment [12], in experiment [13], in experiment [16] and in [18] was inactive. Besides, the result in experiment [19] was inactive.

In the case of `CN(C)C(=O)C(c1ccccc1)c1ccccc1`, the outcome in experiment [2], in [3], in experiment [5], in [6], in [11] and in experiment [8] was inactive. Besides, the molecule was called inactive in [9], in experiment [12], in experiment [10], in experiment [13], in [14] and in experiment [15]. Further, the outcome in experiment [16], in experiment [17] and in experiment [18] was inactive.

Turning to `CC(C)CCCCCCCOP(=O)(Oc1ccccc1)Oc1ccccc1`, the molecule was classed as inactive in experiment [1], in experiment [2], in experiment [5], in experiment [7], in [11] and in experiment [8]. Besides, the molecule was classed as inactive in experiment [9], in experiment [10], in experiment [13], in experiment [14], in [15] and in [16]. Also, the outcome in [17], in experiment [18], in experiment [19] and in experiment [20] was inactive. In addition, the AC50 in [12] is 7.95 µM (active).

Regarding `CCCCCCC1CCOC1=O` (stereo not drawn), the outcome in experiment [1], in [2], in experiment [3], in experiment [4], in [5] and in experiment [11] was inactive. Further, the molecule was classed as inactive in experiment [8], in [9], in experiment [12], in experiment [14], in experiment [17] and in [18]. Besides, in [19], the result was inactive. In addition, in experiment [20], the AC50 is 23.3 µM (active).

`CCC(C)(C)O`: the call in [1], in experiment [2], in [3], in [4], in experiment [5] and in experiment [6] was inactive. For the same molecule, the result in experiment [7], in experiment [11], in [8], in experiment [9] and in experiment [20] was inactive.

What is called AC50 is the midpoint of the concentration-response curve, whichever way the signal moves.
